Compounds with a hit are over-represented: about 3.5% of the library has one in this group of screens.
Mtb UGM inh = inhibitors of M. tuberculosis UDP-galactopyranose mutase | P9WIQ1 | purified UGM, fluorescence polarization probe displacement | inhibition, % at 10 µM | hit rate 0.06% among 320,000 | AID 504406; in the data active means inhibition above about 10%, passing the limit was not always enough
Mtb FBA inh = inhibits M. tuberculosis FBA enzyme; purified M. tuberculosis FBA, fluorescence read-out; inhibition, % at 1 µM; hit rate 2.3% among 360,000; AID 588726; in the data active means inhibition above about 27%
GDH-TPI inh = counter-screen for M. tuberculosis FBA inhibitors: GDH-TPI coupled enzymes | GDH-TPI coupled enzyme counterscreen, NADH absorbance | inhibition, % at 4.8 µM | hit rate 1.2% among 360,000 | AID 588335; in the data active means inhibition above about 30%
Rv3671c inh = inhibits the M. tuberculosis serine protease Rv3671c; P9WHR9; inhibition, % at 5.96 µM; hit rate 0.048% among 320,000; in the data active means inhibition above about 38%;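 further: extracellular domain of Rv3671c used as enzyme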
Target sequence (P9WHR9 whole entry, looked up, the tested form may be a part): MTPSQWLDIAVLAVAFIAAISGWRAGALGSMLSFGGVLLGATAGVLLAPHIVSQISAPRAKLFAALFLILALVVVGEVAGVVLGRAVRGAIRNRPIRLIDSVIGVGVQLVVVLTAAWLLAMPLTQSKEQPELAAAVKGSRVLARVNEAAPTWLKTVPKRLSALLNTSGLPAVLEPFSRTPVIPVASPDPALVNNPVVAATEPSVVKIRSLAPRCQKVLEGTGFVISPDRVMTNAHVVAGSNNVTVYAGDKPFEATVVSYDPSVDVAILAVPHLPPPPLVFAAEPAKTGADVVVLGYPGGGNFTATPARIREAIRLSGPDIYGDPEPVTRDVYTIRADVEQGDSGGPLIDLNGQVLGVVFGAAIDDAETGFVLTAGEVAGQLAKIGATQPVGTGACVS
A number is an active result.

`COc1ccc(/C=N/NC(=O)c2nnn(-c3nonc3N)c2CN(C)c2ccccc2)cc1` gave Mtb UGM inh inactive, Mtb FBA inh inactive, GDH-TPI inh inactive and Rv3671c inh inactive.
Cc1ccc(C2=N/C(=C/N3CCOCC3)C(=O)O2)cc1 was read as Mtb UGM inh inactive, Mtb FBA inh inactive, GDH-TPI inh 38.0 and Rv3671c inh inactive.
Screening CCN(c1ccccc1)S(=O)(=O)c1nnc(NC(=O)c2ccccc2OC)s1 returned Mtb UGM inh inactive, Mtb FBA inh inactive, GDH-TPI inh inactive and Rv3671c inh inactive.
For COc1ccc(F)cc1Cn1nc(C(=O)O)c2ccccc2c1=O the results were Mtb UGM inh inactive, Mtb FBA inh inactive, GDH-TPI inh inactive and Rv3671c inh inactive.
For CC1CCc2sc(-c3n[nH]c(=S)o3)cc2C1 (centres undefined) the results were Mtb UGM inh inactive, Mtb FBA inh active, GDH-TPI inh inactive and Rv3671c inh inactive.
`Cc1ccccc1C(=O)Nc1ccc(C(=O)N/N=C/c2ccc(O)cc2)cc1` gave Mtb UGM inh inactive, Mtb FBA inh inactive, GDH-TPI inh 33.8 and Rv3671c inh inactive.
Screening CN1C(=O)C(C)(C)c2cc(S(=O)(=O)N3CCCC(C(=O)NCc4ccccc4Cl)C3)ccc21 (centres undefined) returned Mtb UGM inh inactive, Mtb FBA inh inactive, GDH-TPI inh inactive and Rv3671c inh inactive.
For C=CCN1C(=O)S/C(=C/c2ccsc2)C1=O the results were Mtb UGM inh inactive, Mtb FBA inh inactive, GDH-TPI inh inactive and Rv3671c inh inactive.
`N#CC(C#N)=C1C=CC=CN1/C(=C\c1ccco1)C(=O)c1ccc(Br)cc1` gave Mtb UGM inh inactive, Mtb FBA inh inactive, GDH-TPI inh 37 and Rv3671c inh inactive.
`COc1ccc(N=C(C)C2=C(O)c3ccccc3C2=O)cc1` gave Mtb UGM inh inactive, Mtb FBA inh inactive, GDH-TPI inh 36.4 and Rv3671c inh inactive.
`OC(c1ccc(F)c(F)c1)c1nc(-c2cc(F)cc(F)c2)cs1` (centres undefined) gave Mtb FBA inh inactive and GDH-TPI inh inactive.
Screening COC(=O)Nc1ccc(SCC(=O)c2cccc([N+](=O)[O-])c2)cc1 returned Mtb UGM inh inactive, Mtb FBA inh inactive, GDH-TPI inh inactive and Rv3671c inh inactive.
Screening O=C1NC(=Nc2cccc(O)c2)S/C1=C\c1cccc([N+](=O)[O-])c1 returned Mtb UGM inh inactive, Mtb FBA inh inactive, GDH-TPI inh 32 and Rv3671c inh inactive.
Screening CCOC(=O)c1ccc(S(=O)(=O)N2CCN(CC(O)COc3ccc(C#N)cc3)CC2)cc1 (centres undefined) returned Mtb UGM inh inactive, Mtb FBA inh inactive, GDH-TPI inh inactive and Rv3671c inh inactive.
`CC(=NC1CC1)C1=C(O)c2ccccc2C1=O` gave Mtb UGM inh inactive, Mtb FBA inh inactive, GDH-TPI inh 37.6 and Rv3671c inh inactive.
Screening O=C(CN1C(=O)S/C(=C\C=C\c2ccccc2)C1=O)Nc1ccc(O)cc1 returned Mtb UGM inh inactive, Mtb FBA inh inactive, GDH-TPI inh 33.3 and Rv3671c inh inactive.
For O=C(CSc1ccsc1[N+](=O)[O-])NCCc1ccccc1 the results were Mtb UGM inh inactive, Mtb FBA inh active, GDH-TPI inh inactive and Rv3671c inh inactive.
Screening N#C/C(=C(/O)c1ccc(Cl)cc1)c1nc2ccccc2[nH]1 returned Mtb UGM inh inactive, Mtb FBA inh inactive, GDH-TPI inh inactive and Rv3671c inh inactive.
`CSc1nc2nc(Cl)c(Cl)nc2[nH]1` gave Mtb FBA inh active and GDH-TPI inh 37.
For Cc1ccc(N=C2NC(=O)/C(=C/c3cccnc3)S2)c(C)c1 the results were Mtb UGM inh inactive, Mtb FBA inh inactive, GDH-TPI inh 33 and Rv3671c inh inactive.
OCc1cc(C(O)CNCCCCCCOCCCCc2ccccc2)ccc1O (centres undefined) was read as Mtb UGM inh inactive, Mtb FBA inh 28, GDH-TPI inh inactive and Rv3671c inh inactive.
COC(=O)Cn1c2ccccc2c2nc(=O)cc(C)n21 was read as Mtb UGM inh inactive, Mtb FBA inh inactive, GDH-TPI inh inactive and Rv3671c inh inactive.
`CC(=O)Nc1ccc(Nc2cc(C)nc3ccccc23)cc1` gave Mtb UGM inh inactive, Mtb FBA inh inactive, GDH-TPI inh 38 and Rv3671c inh inactive.
For COc1cccc2cc(C(=O)NCC3CCCO3)c(=O)oc12 (centres undefined) the results were Mtb UGM inh inactive, Mtb FBA inh inactive, GDH-TPI inh inactive and Rv3671c inh inactive.
`O=C(CSc1n[nH]c(=O)n1Cc1ccccc1)Nc1ccc(F)c(F)c1F` gave Mtb UGM inh inactive, Mtb FBA inh inactive, GDH-TPI inh inactive and Rv3671c inh inactive.
For Cc1ccsc1/C=N/NC(=O)c1cc(-c2ccncc2)nc2ccccc12 the results were Mtb UGM inh inactive, Mtb FBA inh inactive, GDH-TPI inh 43 and Rv3671c inh inactive.

Compound activity from PubChem BioAssay.
